Results on 63 sequences are retold here after the supplement of paper PMC10681739.

± gives the standard deviation of the averaged measurements. In all, about 4,100 sequences were measured (“arbitrary fluorescence units”: median about 780, highest 2% from about 22,000 on). Shown is part of a subset that was picked to be rich in the highest values.

This assay addresses T1, ETS1 (UniProt P14921).
T1 sequence: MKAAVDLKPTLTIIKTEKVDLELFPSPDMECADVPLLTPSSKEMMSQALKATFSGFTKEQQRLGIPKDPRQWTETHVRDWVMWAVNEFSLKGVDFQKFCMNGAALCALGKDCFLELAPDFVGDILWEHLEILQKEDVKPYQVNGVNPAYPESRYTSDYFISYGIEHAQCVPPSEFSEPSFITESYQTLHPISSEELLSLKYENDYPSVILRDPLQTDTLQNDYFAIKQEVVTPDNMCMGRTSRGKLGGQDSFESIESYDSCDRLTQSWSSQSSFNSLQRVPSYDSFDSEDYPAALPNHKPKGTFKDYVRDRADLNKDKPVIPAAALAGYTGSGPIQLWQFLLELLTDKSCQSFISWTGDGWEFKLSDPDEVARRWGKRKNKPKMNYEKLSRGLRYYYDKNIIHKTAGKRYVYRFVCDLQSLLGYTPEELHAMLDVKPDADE
The experiment in a line: ETS1 binding intensity (PBM fluorescence), ETS1 alone (arbitrary fluorescence units); higher = stronger binding. The note with it: ETS1 concentration 1 nM; RUNX1 concentration 0 nM. The procedure: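 gcPBM on 36-bp genomic-derived probes (partner site mutated) containing one ETS1 site and no RUNX1 site. Recombinant human ETS1 (1 nM) was incubated alone or with RUNX1 (25 nM) and detected by anti-ETS1 antibody fluorescence. Values are medians over 4 replicate spots (not normalised). The probes sit in constant array flanks that are not printed.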
TGCTGCACCCCAGCCCCTTTCTCTTCCGGTTCTAGG yielded an ETS1 binding intensity of 1850.

Turning to CCGGGCGCCACTTCCGGTCCCCGTGGACACGTGACC, the ETS1 binding intensity came to 53800.

In turn, ACAAAGTCAGTGGCAATGTGGAACGTCCGCCAAGAG showed an ETS1 binding intensity of 384.

As to CTGCCTTTCCTGCTAGGGTACAAATCACAGCCTTAG, the ETS1 binding intensity came to 1670.

The sequence CCCCGTTACGCCCATCCGGCTCCCGAATAGGGCGTC yielded an ETS1 binding intensity of 2610.

CGGCCTCTTCCGGTCACCTGGCCCGTCGCTGTCCCG gave an ETS1 binding intensity of 17300.

For the sequence AGACGGGACCGGAAGCCGGGCCGTAGGCGGCCGGGC, the ETS1 binding intensity turned out to be 12100.

In turn, TCACAATCGCTCACAAAGACAGGAAGTAACTGTCAG showed an ETS1 binding intensity of 3450.

In turn, GAGAAAGCAGCGCCCCAGCGCGCCTTCCGCCACGCC registered an ETS1 binding intensity of 328.

With GCAGCTTCCGCGGCCCCCGCCCGGCCTGCAGCGCCA, the ETS1 binding intensity was 2350.

As for GGCTGCGCCGGCTGGGGTGTTCCTCCGACTTCCGGA, the ETS1 binding intensity came out at 1590.

The sequence CCAGGAGGGATGGGGAAGTTCACCAGACACTCCATG gave an ETS1 binding intensity of 444.

The sequence CCCGGAGGACGTCCGGCCTCTGTGAGCCGCCACCTT displayed an ETS1 binding intensity of 4500.

In turn, CTCCCCCAGCACATCCTCTGCCACTGCTGCCTTTCC gave an ETS1 binding intensity of 1720.

GTCACTGTCGTATTTACTTTAGCTTCCTGTTCATCC gave an ETS1 binding intensity of 1880.

On to GCGGAGGGAAGCGGAAATACTTGCAGTGGGGGCGAC, for which the ETS1 binding intensity was 3700.

As to TCTGTCGCACATCCGGTGTGAGCTTCGGGGCGGTGG, the ETS1 binding intensity worked out at 22500.

Take ACTTGGCAGTTCCGGGTCCGCGCCCCAGCGCGCCAC: the ETS1 binding intensity amounted to 2630.

CCTTTGGGGTAGCAGTGGCCCCGCGCGGAGGAAGTT came in with an ETS1 binding intensity of 303.

ACAACTTCCTGTGGGATTTTTGGTGTCTACGGCTCA showed an ETS1 binding intensity of 37400.

Consider ATGAGCTATTTCCTGCCTTGTTGTCAGAGCCAGACT, for which the ETS1 binding intensity was found to be 23500.

GGACCGGAAGTTAAGGCGTTCGCGGCGTGTGATAAG gave an ETS1 binding intensity of 22900.

TTCAGGTGACTTCCGGCCGGACCTCTGAGGACGCGG gave an ETS1 binding intensity of 24100 ± 4200.

Take ATTACATCCGGGCTCCGCGACACGCCCGAACCCCAA: the ETS1 binding intensity was found to be 25300.

Sequence CTTACGGCCTCGCGCCATGGGCAGTATCCGCCGCCA had an ETS1 binding intensity of 328.

GCCACTTCCGGTCACTCCCCTCAGCGGCCTCGCGCT displayed an ETS1 binding intensity of 39600.

Take GGATTTTGGGGTAGCGAACCCCGGGGCCGGAAGCAG: the ETS1 binding intensity was found to be 1080.

AAATCAAAACCCCAATCAGATACCACTTCCTGCCCA: the ETS1 binding intensity was 2350.

Regarding GGGCCCACATCCGGCGCGCGCAACAGCAGCCTACTG, the ETS1 binding intensity turned out to be 25800.

As to CCCAGAGCTTCCGATTGGCTCTTCTGAGGTGGCGGG, the ETS1 binding intensity worked out at 1750.

The sequence TATATGCACAGGAAGTCCCTTACAACCTACTCTGTT yielded an ETS1 binding intensity of 3590.

The sequence GGGGGAGTTTTCGGAAGCGCTAACAGCGTTGGGGCC registered an ETS1 binding intensity of 566.

In turn, ACTTTGTCAGTGTAGTTTTCACATCCTGTCCTAGCT gave an ETS1 binding intensity of 2870.

AGCCGCCACTTCCTGTCTCTGAGGGTGCATGCTCTT registered an ETS1 binding intensity of 36000.

Regarding CAACTCCGGCGCCCTCAGGCCACTTCCGCCTATGTA, the ETS1 binding intensity stood at 4590.

Turning to CTAGCAGCTTCCGAGGGGGCGGCGGCCGGAGCGAGT, the ETS1 binding intensity was found to be 784.

In turn, TGACAGACCCGGAAATAAGAGGAGACAACACACTTG displayed an ETS1 binding intensity of 4440.

Consider CGTGTGAGGGGGCGCAAGGCAGCGGCAGCTTCCGCC, for which the ETS1 binding intensity was found to be 830.

Sequence CACTTCCGGGTCGTCAGCTCAGTTCTGCTGTTTCTG gave an ETS1 binding intensity of 26000.

Sequence CAGGACCCCTGTACTCCGGGTGAAGCGGAAGCGCAG returned an ETS1 binding intensity of 667.

The sequence GCCGCCGTAGATTCGACACAAAACCCGGAAGGACCC yielded an ETS1 binding intensity of 530.

Consider CCATTCCTACGGCCTTCATTGCTGCATCCGGTGGAG, for which the ETS1 binding intensity is 2480.

In turn, CCAGAGGGCGGAAGTGGGAGCTGCGACGGCGCTCCC returned an ETS1 binding intensity of 7030.

Turning to GGCCGACGGGAAGTGTAGTCCGGCCTGCAGTCCGGG, the ETS1 binding intensity came out at 1970.

Sequence CCCGGCGGCTACTTTCGGTCACTTTCGCCGGAACCT gave an ETS1 binding intensity of 444.

AATGAGCCCCAGAACCCTTTTCCTTCCGGCCTGCAC showed an ETS1 binding intensity of 1300.

In the case of CGTTTCCTGTCTGGGACTGCGCCCACGCGATCACGT, the ETS1 binding intensity was 38800.

CTCGGCCAGGAAGCACTGAGCCACTTCGGCATCGCA yielded an ETS1 binding intensity of 591.

For CCTGCTGCTGTCAGCCCTGTCTCTTCCTGTTTCTGC, the ETS1 binding intensity stood at 1030.

The sequence CTAGCCACCTCGGCCCCACCCTCTTCCGGCCTCAGC returned an ETS1 binding intensity of 1820.

As to CCGCGAACAGCAGAATTCCCGCCTTCCGCAGCCCGG, the ETS1 binding intensity amounted to 480 ± 6.2.

CCGACCCCAGCTTCCCGGGGTTGAGGCCCTGCCTCC: the ETS1 binding intensity worked out at 462.

For TTTAAGGTTCATGCTGTACTCAGAACATCCTGTTCT, the ETS1 binding intensity was 1150.

As to AGTAACCAGCAGGCTGTGCCGGCAGGATGTTGTCTT, the ETS1 binding intensity was 469.

Regarding GCCACCTTACGACAGCTGTACAGAGCTTCCTTTAGC, the ETS1 binding intensity stood at 390.

Regarding TGTTGACTCAGGAAGATGATGGCTGAGGGGGCTGCA, the ETS1 binding intensity came to 509.

In turn, CAGCTGCAGGCCTGGGTGTACGGAGCCCGGAACAGG had an ETS1 binding intensity of 567.

CAGCCAGCGCACCTCCTCCTCAGCTTCCTCTGGTGC returned an ETS1 binding intensity of 620.

CACTTCCTCCTCGGGGGCCTCAGAAAATCACAGGGC had an ETS1 binding intensity of 13200.

Regarding ACACCGTGCTTTTCGGTTCCCGGAAGTCCTTCAGGC, the ETS1 binding intensity was 1560.

As for TCTTGTTTCTTCCGTTACCGGAGCGCGGCCACGTGA, the ETS1 binding intensity amounted to 2590.

As to GGCGGGAGAGGAAGCCGGGCGGCCGAAGCTGCCTGT, the ETS1 binding intensity is 811.

As for TACCTACAGGAAATGAGACACACCTCAGGCCGATCC, the ETS1 binding intensity is 5550.
